# The source made the active and inactive calls. How the calls were made is not given here.
# Biological target: L-lactate dehydrogenase (Plasmodium falciparum (isolate CDC / Honduras)) (UniProt Q27743)
# Assay: PfLDH activity inhibition – cell lysate, 3D7 strain, counter-screen for P. falciparum growth inhibition project (AID 2304);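 further: 0% = vehicle and 100% = reference inhibitor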
# Details: P. falciparum 3D7 crude extract, LDH APAD/NBT absorbance; at 2 µM; stronger effect = higher value
# Sequence of L-lactate dehydrogenase (Plasmodium falciparum (isolate CDC / Honduras)) (Q27743 whole entry, looked up): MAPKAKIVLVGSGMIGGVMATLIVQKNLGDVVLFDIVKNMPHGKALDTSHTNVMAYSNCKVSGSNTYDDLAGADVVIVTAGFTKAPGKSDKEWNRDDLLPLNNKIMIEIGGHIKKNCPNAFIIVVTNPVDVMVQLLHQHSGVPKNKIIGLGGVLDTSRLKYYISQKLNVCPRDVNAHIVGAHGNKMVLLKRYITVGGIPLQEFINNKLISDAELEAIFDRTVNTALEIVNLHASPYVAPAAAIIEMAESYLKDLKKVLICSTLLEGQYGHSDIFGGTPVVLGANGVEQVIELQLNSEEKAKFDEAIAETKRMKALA
row,Compound,inhibition
1,O=C(Cc1ccc(Nc2nccc(Nc3cccc4[nH]ncc34)n2)cc1)Nc1ccc(C(F)(F)F)cc1,-6% (inactive)
2,Cc1ccc(S(=O)(=O)Nc2ccc(Nc3nccc(Nc4cccc5[nH]ncc45)n3)cc2)cc1,6% (inactive)
3,CCN(CC)CCNc1nccc(N(C)c2ccc(NC(=O)Nc3cc(C(F)(F)F)ccc3F)cc2)n1,1% (inactive)
4,N#Cc1cnc(Nc2ccc(Oc3ccccc3)cc2)nc1Nc1cccc(S(N)(=O)=O)c1,3% (inactive)
5,CN(c1ccc(NC(=O)Nc2cc(C(C)(C)C)on2)cc1)c1ccnc(NCCN2CCOCC2)n1,-5% (inactive)
6,O=C(O)c1cccnc1Sc1ccc(Cl)cc1,3% (inactive)
7,C#CCNC(=O)c1ccc(-c2ccnc(Nc3cccc(CCCN4CCOCC4)c3)n2)s1,-4% (inactive)
8,C(=N\Nc1nccc2sc(-c3ccccc3)cc12)/c1cccnc1,8% (inactive)
9,CC(=O)c1ccc(NC(=O)Nc2ccc(N(C)c3ccnc(Nc4cccc(CS(C)(=O)=O)c4)n3)cc2)cc1,-1% (inactive)
10,COc1c(CN2CCOCC2)cccc1-c1cc2c(-c3ccc(C(=O)O)c(C(C)C)c3)ccnc2[nH]1,-3% (inactive)
11,CN(C)CC(O)COc1ccc(Nc2ncc([N+](=O)[O-])c(Nc3ccccc3O)n2)cc1 (stereo not drawn),-4% (inactive)
12,CS(=O)(=O)Cc1cccc(Nc2ncc(Cl)c(Nc3cccnc3C(N)=O)n2)c1,-3% (inactive)
13,N#CCc1ccc(Nc2nccc(Nc3ccc(Oc4ccccc4)cc3)n2)cc1,6% (inactive)
14,CCN(CC)CCCNc1nccc(N(C)c2ccc(NC(=O)Nc3cc(C(F)(F)F)ccc3F)cc2)n1,-6% (inactive)
15,Cn1nc(-c2ccc(NC(=O)Nc3ccc4ccccc4c3)c(F)c2)c2cnc(NCCN3CCOCC3)nc21,1% (inactive)
16,CCNC(=O)Nc1ccc(-c2cnc(N)c(-c3nc4ccc(OC)cc4[nH]3)c2)cc1,1% (inactive)
17,CC(C)(CN)c1nc(-c2ccc(Br)c(O)c2)c(-c2ccncc2)[nH]1,0% (inactive)
18,Oc1cc(-c2nc(-c3ccccc3)[nH]c2-c2ccncc2)ccc1Cl,-6% (inactive)
19,CC(C)(NCc1ncc[nH]1)c1nc(-c2ccc(Cl)c(O)c2)c(-c2ccncc2)[nH]1,3% (inactive)
20,CN1CCC(NC(=O)c2cccc(Nc3cc(Nc4cccc(Br)c4)ncn3)c2)CC1,1% (inactive)

row,Compound,inhibition
1,Cn1cnc2c(Nc3ccncc3)nc(-c3ccc4c(c3)OCO4)nc21,-1% (inactive)
2,CC(C)(CNC(=O)C1CCN(Cc2ccc(Cl)cc2)CC1)c1nc(-c2ccc(Cl)c(O)c2)c(-c2ccncc2)[nH]1,-6% (inactive)
3,CS(=O)(=O)Cc1ccc(Nc2ncc(Cl)c(Nc3cccnc3C(N)=O)n2)cc1,-4% (inactive)
4,Nc1ncc(-c2cccc(F)c2)cc1-c1nc2ccc(F)cc2[nH]1,-3% (inactive)
5,CN(c1ccc(NC(=O)Nc2cccc(Cl)c2)cc1)c1ccnc(N)n1,-1% (inactive)
6,CC(=O)Nc1nc(C)c(-c2csc(Nc3ccc(Cl)cc3)n2)s1,0% (inactive)
7,CN(C)CCOc1ccc(-c2cc(-c3ccc(Cl)c(O)c3)c(-c3ccnc(N)n3)o2)cc1,2% (inactive)
8,COc1c(CN2CCCC2)cccc1-c1cc2c(-c3ccc(C(=O)O)c(C(C)C)c3)ccnc2[nH]1,-1% (inactive)
9,NS(=O)(=O)c1cccc(Nc2nccc(-c3cnn4ncccc34)n2)c1,0% (inactive)
10,CN(c1ccc2c(c1)nc(NCc1ccccc1)n2C)c1ccnc(Nc2ccc(CS(C)(=O)=O)cc2)n1,4% (inactive)
11,CC(C)(CNC(=O)[C@H]1CCCN1)c1nc(-c2ccc(Cl)c(O)c2)c(-c2ccncc2)[nH]1,-1% (inactive)
12,Nc1ncc(-c2cn[nH]c2)cc1-c1nc2ccc(Cl)cc2[nH]1,-5% (inactive)
13,Cc1ccc(Nc2nc3cc(Nc4ccnc(Nc5cccc(CS(C)(=O)=O)c5)n4)ccc3o2)cc1,4% (inactive)
14,N=C(N)c1ccc(Nc2nccc(Nc3nc(-c4ccccc4)cs3)n2)cc1,-8% (inactive)
15,N=C(N)c1ccc(Nc2nc(Nc3ccc(-c4ccccc4)cc3)ncc2[N+](=O)[O-])cc1,-3% (inactive)
16,CN(c1ccc(NC(=O)Nc2cc(C(F)(F)F)ccc2F)cc1)c1ccnc(NCCN2CCOCC2)n1,-2% (inactive)
17,Cc1cc(Nc2nc(Nc3cccc(Cl)c3)nc3ccccc23)n[nH]1,-2% (inactive)
18,COc1cccc(-n2ncc3c(N/N=C/c4ccc(CN(C)CCN(C)C)cc4)ncnc32)c1,-2% (inactive)
19,CN(c1ccc2c(c1)nc(NCc1ccc(F)cc1)n2C)c1ccnc(Nc2ccc(CS(C)(=O)=O)cc2)n1,7% (inactive)

# Tested on: not listed separately
# Assay: inhibition of 3D7 malaria parasite growth – strain 3D7 (AID 2306);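 further: 0% = DMSO wells and 100% = chloroquine plus artemisinin control wells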
# Details: P. falciparum 3D7 erythrocytic growth, LDH absorbance, 72 h; at 2 µM; stronger effect = higher value
row,Compound,growth inhibition
1,O=C(Cc1ccc(Nc2nccc(Nc3cccc4[nH]ncc34)n2)cc1)Nc1ccc(C(F)(F)F)cc1,100% (active)
2,Cc1ccc(S(=O)(=O)Nc2ccc(Nc3nccc(Nc4cccc5[nH]ncc45)n3)cc2)cc1,90% (active)
3,CCN(CC)CCNc1nccc(N(C)c2ccc(NC(=O)Nc3cc(C(F)(F)F)ccc3F)cc2)n1,97% (active)
4,N#Cc1cnc(Nc2ccc(Oc3ccccc3)cc2)nc1Nc1cccc(S(N)(=O)=O)c1,96% (active)
5,CN(c1ccc(NC(=O)Nc2cc(C(C)(C)C)on2)cc1)c1ccnc(NCCN2CCOCC2)n1,95% (active)
6,O=C(O)c1cccnc1Sc1ccc(Cl)cc1,100% (active)
7,C#CCNC(=O)c1ccc(-c2ccnc(Nc3cccc(CCCN4CCOCC4)c3)n2)s1,82% (active)
8,C(=N\Nc1nccc2sc(-c3ccccc3)cc12)/c1cccnc1,97% (active)
9,CC(=O)c1ccc(NC(=O)Nc2ccc(N(C)c3ccnc(Nc4cccc(CS(C)(=O)=O)c4)n3)cc2)cc1,100% (active)
10,COc1c(CN2CCOCC2)cccc1-c1cc2c(-c3ccc(C(=O)O)c(C(C)C)c3)ccnc2[nH]1,98% (active)
11,CN(C)CC(O)COc1ccc(Nc2ncc([N+](=O)[O-])c(Nc3ccccc3O)n2)cc1 (stereo not drawn),100% (active)
12,CS(=O)(=O)Cc1cccc(Nc2ncc(Cl)c(Nc3cccnc3C(N)=O)n2)c1,96% (active)
13,N#CCc1ccc(Nc2nccc(Nc3ccc(Oc4ccccc4)cc3)n2)cc1,98% (active)
14,CCN(CC)CCCNc1nccc(N(C)c2ccc(NC(=O)Nc3cc(C(F)(F)F)ccc3F)cc2)n1,94% (active)
15,Cn1nc(-c2ccc(NC(=O)Nc3ccc4ccccc4c3)c(F)c2)c2cnc(NCCN3CCOCC3)nc21,93% (active)
16,CCNC(=O)Nc1ccc(-c2cnc(N)c(-c3nc4ccc(OC)cc4[nH]3)c2)cc1,100% (active)
17,CC(C)(CN)c1nc(-c2ccc(Br)c(O)c2)c(-c2ccncc2)[nH]1,96% (active)
18,Oc1cc(-c2nc(-c3ccccc3)[nH]c2-c2ccncc2)ccc1Cl,96% (active)
19,CC(C)(NCc1ncc[nH]1)c1nc(-c2ccc(Cl)c(O)c2)c(-c2ccncc2)[nH]1,95% (active)
20,CN1CCC(NC(=O)c2cccc(Nc3cc(Nc4cccc(Br)c4)ncn3)c2)CC1,94% (active)

row,Compound,growth inhibition
1,Cn1cnc2c(Nc3ccncc3)nc(-c3ccc4c(c3)OCO4)nc21,96% (active)
2,CC(C)(CNC(=O)C1CCN(Cc2ccc(Cl)cc2)CC1)c1nc(-c2ccc(Cl)c(O)c2)c(-c2ccncc2)[nH]1,100% (active)
3,CS(=O)(=O)Cc1ccc(Nc2ncc(Cl)c(Nc3cccnc3C(N)=O)n2)cc1,97% (active)
4,Nc1ncc(-c2cccc(F)c2)cc1-c1nc2ccc(F)cc2[nH]1,100% (active)
5,CN(c1ccc(NC(=O)Nc2cccc(Cl)c2)cc1)c1ccnc(N)n1,100% (active)
6,CC(=O)Nc1nc(C)c(-c2csc(Nc3ccc(Cl)cc3)n2)s1,96% (active)
7,CN(C)CCOc1ccc(-c2cc(-c3ccc(Cl)c(O)c3)c(-c3ccnc(N)n3)o2)cc1,100% (active)
8,COc1c(CN2CCCC2)cccc1-c1cc2c(-c3ccc(C(=O)O)c(C(C)C)c3)ccnc2[nH]1,99% (active)
9,NS(=O)(=O)c1cccc(Nc2nccc(-c3cnn4ncccc34)n2)c1,89% (active)
10,CN(c1ccc2c(c1)nc(NCc1ccccc1)n2C)c1ccnc(Nc2ccc(CS(C)(=O)=O)cc2)n1,94% (active)
11,CC(C)(CNC(=O)[C@H]1CCCN1)c1nc(-c2ccc(Cl)c(O)c2)c(-c2ccncc2)[nH]1,86% (active)
12,Nc1ncc(-c2cn[nH]c2)cc1-c1nc2ccc(Cl)cc2[nH]1,101% (active)
13,Cc1ccc(Nc2nc3cc(Nc4ccnc(Nc5cccc(CS(C)(=O)=O)c5)n4)ccc3o2)cc1,101% (active)
14,N=C(N)c1ccc(Nc2nccc(Nc3nc(-c4ccccc4)cs3)n2)cc1,96% (active)
15,N=C(N)c1ccc(Nc2nc(Nc3ccc(-c4ccccc4)cc3)ncc2[N+](=O)[O-])cc1,99% (active)
16,CN(c1ccc(NC(=O)Nc2cc(C(F)(F)F)ccc2F)cc1)c1ccnc(NCCN2CCOCC2)n1,97% (active)
17,Cc1cc(Nc2nc(Nc3cccc(Cl)c3)nc3ccccc23)n[nH]1,103% (active)
18,COc1cccc(-n2ncc3c(N/N=C/c4ccc(CN(C)CCN(C)C)cc4)ncnc32)c1,100% (active)
19,CN(c1ccc2c(c1)nc(NCc1ccc(F)cc1)n2C)c1ccnc(Nc2ccc(CS(C)(=O)=O)cc2)n1,97% (active)

# Source: PubChem BioAssay
